Assay outcomes as filed in PubChem.
Most compounds without a hit are left out; they make up all but 3.9% or so of the library.
Bead autofluor: compound fluorescence in toxin protease inhibitor counterscreen; fluorescence intensity (test concentration not listed); compound autofluorescence counterscreen, microsphere flow cytometry; stronger effect = higher value; 360,000 tested, 3.1% active; in the data active = fluorescence intensity above about 16000; inconclusive = no clear call, values can overlap the other calls
SARS 3CLpro inh: SARS-CoV 3CLpro protease inhibition. P0C6X7. recombinant SARS-CoV 3CLpro, quenched FRET peptide cleavage. inhibition, % at 6 µM. 290,000 tested, 0.14% active. AID 1706; in the data active = inhibition above about 12%
BoNT-F LC inh: BoNT F light chain protease inhibition; AID 588497; Multiplex microsphere protease cleavage assay, flow cytometry; 360,000 tested, 0.22% active; inhibition, % at 10 µM; in the data active = inhibition above about 35%, passing the limit was not always enough; inconclusive = no clear call, values can overlap the other calls; note: plate controls were buffer without enzyme for full effect and enzyme alone for no effect
CCHFV vOTU inh: blocks the CCHF virus ovarian tumor domain protease | CCHFV vOTU protease, Pep-AMC fluorescence | inhibition, % at 11.5 µM | 370,000 tested, 0.55% active; in the data active = inhibition above about 30%; note: 0% = vehicle wells with enzyme and 100% = no enzyme wells
BoNT A protease: inhibitors of Botulinum neurotoxin A light chain protease. multiplex microsphere protease substrate cleavage, flow cytometry. inhibition, % at 10 µM. 360,000 tested, 0.17% active; note: plate controls were buffer without enzyme for full effect and enzyme alone for no effect
Anthrax LF inh2: blocks Bacillus anthracis lethal factor protease | 360,000 tested, 0.12% active | P15917 | inhibition, % at 10 µM | multiplex microsphere protease cleavage assay, LF; note: plate controls were buffer without enzyme for full effect and enzyme alone for no effect
An asterisk follows results filed as active; ? = inconclusive; . = no result shown. Cut-off read from the data, not from the text of the source, unless noted: active = inhibition above about 30%; inconclusive = no clear call, values can overlap the other calls; inactive = below that.

SMILES | Bead autofluor | SARS 3CLpro inh | BoNT-F LC inh | CCHFV vOTU inh | BoNT A protease | Anthrax LF inh2
O=C(COc1ccccc1)N(Cc1ccccc1)c1nc(-c2ccccc2)cs1 | 21962* | -1.6 | 1.8 | -7.2 | 0.9 | -0.7
CN1CCN(S(=O)(=O)c2ccc(NC(=O)c3cccs3)cc2)CC1 | 3269 | 4.4 | 5.5 | 4.9 | -0.5 | 4.0
Cc1c(Cl)cccc1NC(=S)N1CCN(Cc2ccccc2)CC1 | 23770* | 2.1 | 1.1 | -2.5 | -0.1 | 2.0
CNCc1ccccc1Sc1cccc(O)c1 | 2034 | 3.1 | 1.5 | 14.6 | -0.4 | -0.8
CCCCNC(=O)CCCCn1c(=S)[nH]c2c([nH]c3ccc(OC)cc32)c1=O | 4172 | -0.4 | 2.6 | 7.5 | -0.3 | 7.1
COc1cccc(N2CCN(CC(=O)NCc3ccco3)CC2)c1 | . | . | . | -1.2 | . | .
COC(=O)c1cn(N(C)c2ncc(C(F)(F)F)cc2Cl)c(=O)c2ccccc12 | 2383 | -2.9 | 3.0 | -3.5 | -1.0 | -3.8
O=C(CSc1nccc(=O)[nH]1)Nc1ccc(F)c(Cl)c1 | 24003* | 5.1 | -0.4 | 11.0 | ? | -0.1
COc1ccc(C2CC(c3cccc([N+](=O)[O-])c3)=NN2/C(C)=C/C(C)=O)cc1 (stereo unspecified) | 54573* | . | 77.0* | 4.7 | -10.7 | 0.6
COc1ccc(-n2cc(COC(=O)NCCc3ccccc3)nn2)cc1 | . | . | . | 3.2 | . | .
CCOC(=O)C1CCCN(Cc2cc(Br)ccc2OC)C1 (stereo unspecified) | 8933 | -0.2 | 4.2 | 5.1 | 0.5 | 2.6
COc1ccc(C)cc1S(=O)(=O)NCCC1=CCCCC1 | 10623 | -2.2 | -3.4 | -6.1 | 0.7 | 2.0
COCCNc1c2c(nc3c(-c4ccccc4)c(C)nn13)CCCC2 | 23437* | 0.1 | -2.3 | 2.1 | -2.0 | -1.8
Cc1cc(NC(=O)c2ccccc2Cl)ccc1NC(=O)c1ccccc1Cl | 3900 | 1.0 | -5.5 | -7.8 | 1.0 | -9.6
C[C@@H](N)P(=O)(O)C[C@H](Cc1ccccc1)C(=O)O | . | . | . | 0.1 | . | .
CC(Oc1ccccc1Cl)C(=O)/C=C/N(C)C (stereo unspecified) | 20970* | 6.5 | 4.9 | -1.0 | 3.5 | 0.4
COC(=O)[C@H]1C[C@@]2(N3CCCCC3)c3ccccc3N[C@H]2N1S(=O)(=O)c1ccc(C)cc1 | . | . | . | 3.8 | . | .
Cc1cc(C)c(C(=O)COC(=O)[C@H](C)Nc2ccc(C(F)(F)F)cc2[N+](=O)[O-])c(C)c1 | 21371* | 0.8 | 1.5 | -4.3 | 0.9 | -1.3
C=CCN1C(=O)[C@@H](CC(=O)N2CCN(C(=O)C3CC3)CC2)[C@]2(C(=O)OCC)CCCCC/C=C/12 | . | . | . | -6.6 | . | .
COc1cccc(N2CCN(CC(=O)NCc3ccc(Cl)cc3)CC2)c1 | . | . | . | 8.9 | . | .
Cc1ccc(C2NC(=O)c3n[nH]c(C(C)C)c32)cc1 (stereo unspecified) | . | . | . | 3.6 | . | .
C#CCNC(=O)C[C@@H]1C(=O)N(CC=C)/C2=C/CCCCC[C@]21C(=O)OCC | . | . | . | 1.3 | . | .
Cn1cnc([N+](=O)[O-])c1Sc1nnc(-c2ccccc2)c(-c2ccccc2)n1 | . | . | . | 17.3 | . | .
FC(F)(F)c1nc2ncc(Cl)cc2[nH]1 | 20866* | 0.5 | -0.1 | -7.9 | -1.1 | -0.3
Cc1nc(NC(=O)COC(=O)CCS(=O)(=O)c2ccccc2Cl)c(Cl)cc1Cl | 20461* | -1.6 | -1.2 | 2.3 | ? | 1.7
SMILES | Bead autofluor | SARS 3CLpro inh | BoNT-F LC inh | CCHFV vOTU inh | BoNT A protease | Anthrax LF inh2
N/C(=N\OC(=O)c1cccc(Br)c1)c1ccc(Br)cc1 | 3015 | -1.1 | -7.2 | 1.0 | -0.3 | -4.0
CCOC(=O)N1CCN(C(=S)Nc2cccc(C)c2)CC1 | 23824* | -5.2 | -4.4 | -3.5 | -1.8 | -13.0
CC(=O)c1cccc(NS(=O)(=O)c2cc(OCC(N)=O)c(C)cc2Cl)c1 | 19294* | 3.3 | 3.5 | 7.0 | 1.5 | -2.4
O=C(NCCc1ccccc1)c1ccc(S(=O)(=O)N2CCCCC2)cc1 | 3471 | . | -1.0 | -2.2 | 0.2 | -0.3
CC(NS(=O)(=O)c1ccccc1)C(c1cccs1)N1CCN(c2ccccc2)CC1 (stereo unspecified) | 17711* | 3.1 | -7.1 | 0.9 | -3.6 | -3.0
CC(C)(C)NC(=O)c1ccc2nccnc2c1 | 16956* | -3.0 | -1.8 | -2.5 | -1.9 | -0.9
COC(F)(C(=O)Nc1ccc2c(c1)C(=O)NC2=O)C(F)(F)F (stereo unspecified) | 22859* | 1.9 | 1.9 | 5.8 | 1.2 | 2.6
CN1CCN(S(=O)(=O)c2ccc(NC(=O)C(C)(C)C)cc2)CC1 | 22681* | -2.6 | 3.1 | -3.6 | ? | -1.1
CCN(CC)C(c1ccc(F)cc1)c1nnnn1C1CCCCC1 (stereo unspecified) | 21991* | -1.2 | 3.6 | 10.3 | 2.3 | -1.2
CN(C)S(=O)(=O)N1CCN(c2cccc(Cl)c2)CC1 | 21047* | -1.8 | 2.6 | -10.2 | ? | -0.9
COC(=O)c1c(C)cc(O)c(C=O)c1O | 5574 | . | -2.5 | . | -0.6 | -0.4
